ELG1 DNA repair = ELG1-dependent DNA repair inhibition; 330,000 tested, 2.3% active; HEK293T ELG1-luciferase reporter, luminescence, 16 h; DNA damage induced by 5-fluorouridine; Potency, µM (highest dose often 46.1 µM), for inactives: at the top dose activity change, negative = inhibition, usual class: inhibitors; AID 504467; note: potency is the fitted concentration of half-maximal effect; nearly all actives have a fitted effect of over 55% in size
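Overnight (16 hr) co-exposure of 2,000 cells/well to 5-fluorouridine and compound at 37 °C preceded detection. Luciferase was quantified via ONE-Glo luminescence; loss of signal denotes inhibition.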
RORg inh = inhibitors of mouse ROR gamma transcriptional activity | AID 2551 | Potency, µM (titrated, usually from 53.6 µM), inactives show at the top dose activity change, negative = inhibition, hits mostly inhibitors | 310,000 tested, 5.4% active | Drosophila S2 Gal4-RORgamma UAS-luciferase reporter, 20 h; note: potency is the fitted concentration of half-maximal effect; nearly all actives have a fitted effect of over 60% in size
Target sequence (P51450 whole entry, looked up, the tested form may be a part): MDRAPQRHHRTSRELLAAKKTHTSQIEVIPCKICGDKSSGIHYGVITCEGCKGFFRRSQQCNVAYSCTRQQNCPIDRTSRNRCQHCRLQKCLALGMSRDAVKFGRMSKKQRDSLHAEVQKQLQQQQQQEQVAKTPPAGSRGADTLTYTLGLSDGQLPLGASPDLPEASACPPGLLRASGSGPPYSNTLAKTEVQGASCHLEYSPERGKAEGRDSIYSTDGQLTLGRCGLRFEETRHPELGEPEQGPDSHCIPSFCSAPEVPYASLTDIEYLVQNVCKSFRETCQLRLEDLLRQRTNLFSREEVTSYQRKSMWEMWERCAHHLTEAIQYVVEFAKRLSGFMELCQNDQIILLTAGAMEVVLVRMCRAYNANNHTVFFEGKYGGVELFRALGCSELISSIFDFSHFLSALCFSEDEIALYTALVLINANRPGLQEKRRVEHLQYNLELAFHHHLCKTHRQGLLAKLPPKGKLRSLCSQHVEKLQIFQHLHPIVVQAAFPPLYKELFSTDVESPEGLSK
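Luminescence from a UAS-regulated Photinus luciferase reporter in stably transfected Drosophila Schneider cells is measured; decreased signal marks ROR gamma inhibition. Fusion expression is induced by 700 uM copper sulfate for 20 hr.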
IL-1B inflam inh = inflammasome signaling inhibition, IL-1 beta readout. 360,000 tested, 4.7% active. THP-1 LPS/ATP IL-1B secretion, AlphaLISA, 16 h; active compounds read low. activity change, % at 57.5 µM; in the data active = activity change below about -50%; inconclusive = mostly about -30% to -49%
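Secreted IL-1B measured by AlphaLISA bead assay after 16 h compound exposure of THP-1 cells; compounds (final up to 57.5 uM) added 1 h before LPS (250 ng/mL) and ATP (1.25 mM) stimulation; lower signal means less secretion.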
DT40 TDP1 no CPT = qHTS for Inhibitors of human tyrosyl-DNA phosphodiesterase 1 (TDP1): qHTS in cells in absence of CPT; DT40 Tdp1-/- hTDP1 cells, no CPT, ATP luminescence, 48 h; Potency, µM (series often up to 46.2 µM), for the others: top-dose activity change, negative = growth inhibition, usual class: inhibitors; 420,000 tested, 15% active; AID 686978, 2013; note: potency is the fitted concentration of half-maximal effect; nearly all actives have a fitted effect of over 55% in size
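Readout: luminescence from CellTiter-Glo after 30 min in the dark at RT. Cells: DT40 Tdp1-/- with stable hTDP1, 400/well. Exposure: compounds alone, ≥48 hr, 37 °C.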
DT40 TDP1 CPT = growth inhibition of DT40 Tdp1-/-;hTDP1 cells with camptothecin (screen for TDP1 inhibitors) | Potency, µM (highest dose often 46.2 µM), for the others: at the highest dose activity change, negative = growth inhibition, hits mostly inhibitors | chicken DT40 Tdp1-/-;hTDP1 cells + 20 nM CPT, ATP luminescence, 48 h | 420,000 tested, 12% active | AID 686979; note: potency is the fitted concentration of half-maximal effect; nearly all actives have a fitted effect of over 55% in size
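Chicken DT40 Tdp1-/- cells complemented with human TDP1, 400 cells/well, exposed to compounds plus 20 nM camptothecin for at least 48 h at 37 C; viability read as ATP content by CellTiter-Glo luminescence.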
Gal4-VP16 FLuc = inhibits Gal4-VP16 luciferase reporter, ROR gamma counter-screen | Drosophila S2 Gal4-VP16 UAS-luciferase, luminescence, 20 h | Potency, µM (series often up to 53.6 µM), for inactives: at the highest dose activity, negative = inhibition, actives largely listed as inhibitors | 310,000 tested, 3.5% active | AID 2546;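 note: Gal4-VP16 expression switched on by copper sulfate through the metallothionein promoter; potency is the fitted concentration of half-maximal effect; nearly all actives have a fitted effect of over 50% in size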
Active calls of the source: *; ? = inconclusive; / = not tested or not shown; [ ] = dose if it differs, or a comment. A selection: hits, their analogues and other compounds. The true share with any hit is near 21%. Unless noted, calls come from the whole dose curve; as a rule, active = well fitted curve in the direction sought with a large enough effect; inconclusive = small, poorly fitted or top-dose-only effect, or another doubt; inactive = no such curve, though single readings can be large; an effect the other way counts as inactive or inconclusive. % is set by controls: 0 for no effect and ±100 for the full control effect.

SMILES | ELG1 DNA repair | RORg inh | IL-1B inflam inh | DT40 TDP1 no CPT | DT40 TDP1 CPT | Gal4-VP16 FLuc
COC(=O)[C@]1(C)N[C@H](CN(C)C(=O)c2ccc(F)cc2)[C@@H]2C(=O)N(C)C(=O)[C@@H]21 | -1% | / | 22 | 3% | -2% | /
CCc1ccc(C(=O)c2cn(CC(=O)Nc3cc(OC)ccc3OC)c3ccc(C)cc3c2=O)cc1 | / | / | / | -17% | -29% | /
CC(=O)Nc1ccc(C(=O)CN2C(=O)NC3(CCCc4ccccc43)C2=O)c(F)c1 (centres undefined) | -18% | / | 5 | -21% | 8% | /
CC(C)(C)NC(=O)C1CCN(c2nc3ccccc3nc2C(F)(F)F)CC1 | / | / | / | ? | -29% | /
NC(=O)/C=C/C(=O)Nc1ccc(Cl)cc1 | ? | 3.2µM* | -78* | 8.2µM* | 3.3µM* | ?
COC(=O)c1ccc(OC)c(CSc2nnc(-c3ccc(C(C)(C)C)cc3)o2)c1 | ? | 1% | -3 | 21µM* | 16µM* | -12%
CCC1CCCCN1C(=O)COc1ccc(N(C)S(=O)(=O)c2ccc(C)cc2)cc1 (centres undefined) | ? | 25% | 4 | 15µM* | 21µM* | 7%
CCOc1ccc(S(=O)(=O)Nc2ccc(C(=O)N3CC(C)OC(C)C3)cc2)cc1 (centres undefined) | 7% | / | 8 | -22% | ? | /
CC(OC(=O)c1cc(S(=O)(=O)N(C)c2ccccc2)ccc1Cl)C(=O)Nc1ccc2c(c1)OCCO2 (centres undefined) | ? | 33% | -21 | -28% | -6% | -1%
Cc1cc(C)cc(-n2c(C)cc(C(=O)C(=O)Nc3nnc(C)s3)c2C)c1 | / | / | / | -7% | -23% | /
COc1ccc(/C=N/Nc2nc3ccccc3s2)cc1O | ? | ? | -87* | ? | 17% | ?
CCCCNC(=O)CSc1nc(COc2ccccc2)nc2ccccc12 | -19% | 10% | -99* | ? | -12% | -13%
CC(C)(C)NC(=S)NCc1ccco1 | ? | 1% | 12 | 10% | 6% | 0%
O=C1NN(c2ccc(F)cc2)C(=O)/C1=C\C=C\c1ccco1 | -1% | 1.1µM* | 4 | ? | ? | ?
S=C(S)O[C@@H]1C[C@@H]2C[C@H]1[C@@H]1CCC[C@H]21 | / | 0.56µM* | / | -21% | -30% | 1µM*
Cc1nc(N2CCOCC2)c2c(C(=O)Nc3cccc(C(F)(F)F)c3)c(C)oc2n1 | / | / | / | -3% | -13% | /
CCCCN(C(=O)Cn1ncc(Cl)c(Cl)c1=O)c1c(N)n(CC(C)C)c(=O)[nH]c1=O | 3% | 4% | -26 | ? | ? | -3%
O=S(=O)(NC1CCCC1)c1ccc(S(=O)(=O)N2CCc3ccccc32)cc1 | 0% | ? | 1 | 16µM* | 16µM* | -2%
COc1ccc(NC(=S)NCCSc2ccc(Cl)cc2)c(OC)c1 | 0% | 1.1µM* | -27 | ? | ? | 0%[0.365 µM]
CCC1=C(OC(=O)N(CC)CC)N2C(=O)OC(=NCCOC)[C@]2(C)[C@H]2C1=CC[C@H]1C(=O)N(C)C(=O)[C@H]12 | / | -1% | / | / | / | -8%
CC1CN(S(=O)(=O)c2ccc(C(=O)Nc3nnc(-c4ccco4)o3)cc2)CC(C)O1 (centres undefined) | 18µM* | 1µM* | 7 | ? | 23µM* | 3.2µM*
CC(=O)n1cc(C=O)c2ccccc21 | / | / | / | -28% | 11% | /
Fc1cccc(NC(=S)Nc2cccnc2)c1 | -3% | -9% | 14 | ? | -17% | 14%
COc1cccc(/C=N/n2c(-c3n[nH]c4c3CCC4)n[nH]c2=S)c1OC | 20% | -18% | / | -10% | 0% | 5%

Compound activity (PubChem BioAssay)
